About 2,000 (36%) of roughly 5,500 compounds were called active. Roughly 18% stayed inconclusive and do not appear here. No stated cut-off is given here; in the data, active means normalized growth mostly below about 0.91 (no sharp cut-off); inconclusive means no clear call, values can overlap the other calls; inactive means mostly above about 0.92. The list shows a part of the results.
Test: chemical genetic growth profiling, strain panel (AID 1159580);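 further: tested at 20 µM; growth read once vehicle control cultures reached saturation at 30 °C; 1 = growth at the plate median or of vehicle wells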
Conditions: growth OD

Measured: normalized growth

COC1=C[C@@H]2[C@@H]3Cc4ccc(OC)c(O)c4[C@]2(CCN3C)CC1=O
inactive: S. cerevisiae deletion strains, locus YJR075W, strain HOC1, stronger effect = lower value 0.928 | S. cerevisiae deletion strains, locus YKL009W, strain mrt4, stronger effect = lower value 0.978 | S. cerevisiae deletion strains, locus YKL068W, stronger effect = lower value 0.977 | S. cerevisiae deletion strains, locus YKL085W, strain MDH1 (second series), stronger effect = lower value 0.979 | S. cerevisiae deletion strains, locus YKL085W, strain MDH1, stronger effect = lower value 0.979 | S. cerevisiae deletion strains, locus YKL160W, strain elf1, stronger effect = lower value 0.996 | S. cerevisiae deletion strains, locus YKL190W, strain CNB1, stronger effect = lower value 0.977 | S. cerevisiae deletion strains, locus YKR001C, strain vps1, stronger effect = lower value 0.992 | S. cerevisiae deletion strains, locus YKR026C, strain gcn3, stronger effect = lower value 1 | S. cerevisiae deletion strains, locus YKR091W, strain srl3, stronger effect = lower value 0.984 | S. cerevisiae deletion strains, locus YLL001W, strain dnm1, stronger effect = lower value 0.997 | S. cerevisiae deletion strains, locus YLL026W, stronger effect = lower value 0.982 | S. cerevisiae deletion strains, locus YLL041C, strain sdh2, stronger effect = lower value 1 | S. cerevisiae deletion strains, locus YLR027C, strain aat2, stronger effect = lower value 1 | S. cerevisiae deletion strains, locus YLR039C, strain RIC1, stronger effect = lower value 0.98 | S. cerevisiae deletion strains, locus YLR058C, strain SHM2, stronger effect = lower value 0.976 | S. cerevisiae deletion strains, locus YLR102C, strain apc9, stronger effect = lower value 0.971 | S. cerevisiae deletion strains, locus YLR113W, strain HOG1, stronger effect = lower value 1.01 | S. cerevisiae deletion strains, locus YLR221C, strain rsa3, stronger effect = lower value 0.993 | S. cerevisiae deletion strains, locus YLR258W, strain gsy2, stronger effect = lower value 0.987 | S. cerevisiae deletion strains, locus YLR262C, strain YPT6 (second series), stronger effect = lower value 0.999 | S. cerevisiae deletion strains, locus YLR262C, strain YPT6, stronger effect = lower value 0.926 | S. cerevisiae deletion strains, locus YLR268W, strain sec22, stronger effect = lower value 0.967 | S. cerevisiae deletion strains, locus YLR320W, strain mms22, stronger effect = lower value 1 | S. cerevisiae deletion strains, locus YLR330W, strain CHS5, stronger effect = lower value 0.999 | S. cerevisiae deletion strains, locus YLR342W, strain FKS1 (second series), stronger effect = lower value 1.03 | S. cerevisiae deletion strains, locus YLR342W, strain FKS1, stronger effect = lower value 1 | S. cerevisiae deletion strains, locus YLR357W, strain rsc2, stronger effect = lower value 0.943 | S. cerevisiae deletion strains, locus YLR370C, strain arc18, stronger effect = lower value 1 | S. cerevisiae deletion strains, locus YLR371W, strain rom2, stronger effect = lower value 0.952 | S. cerevisiae deletion strains, locus YLR384C, strain iki3, stronger effect = lower value 0.987 | S. cerevisiae deletion strains, locus YLR418C, strain cdc73, stronger effect = lower value 0.969 | S. cerevisiae deletion strains, locus YML016C, strain PPZ1, stronger effect = lower value 0.979 | S. cerevisiae deletion strains, locus YML032C, strain rad52, stronger effect = lower value 0.985 | S. cerevisiae deletion strains, locus YML120C, strain ndi1, stronger effect = lower value 1 | S. cerevisiae deletion strains, locus YML124C, strain tub3, stronger effect = lower value 0.986 | S. cerevisiae deletion strains, locus YMR058W, strain fet3, stronger effect = lower value 1.01 | S. cerevisiae deletion strains, locus YMR078C, strain ctf18, stronger effect = lower value 0.977 | S. cerevisiae deletion strains, locus YMR125W, strain sto1, stronger effect = lower value 0.975 | S. cerevisiae deletion strains, locus YMR129W, stronger effect = lower value 1 | S. cerevisiae deletion strains, locus YMR205C, strain PFK2, stronger effect = lower value 0.985 | S. cerevisiae deletion strains, locus YMR231W, strain pep5, stronger effect = lower value 0.995 | S. cerevisiae deletion strains, locus YMR263W, strain SAP30, stronger effect = lower value 0.962 | S. cerevisiae deletion strains, locus YMR307W, strain GAS1, stronger effect = lower value 1.03 | S. cerevisiae deletion strains, locus YNL067W, strain RPL9B, stronger effect = lower value 0.988 | S. cerevisiae deletion strains, locus YNL071W, strain lat1, stronger effect = lower value 0.996 | S. cerevisiae deletion strains, locus YNL128W, strain TEP1, stronger effect = lower value 0.961 | S. cerevisiae deletion strains, locus YNL153C, strain GIM3, stronger effect = lower value 0.96 | S. cerevisiae deletion strains, locus YNL183C, strain NPR1, stronger effect = lower value 0.959 | S. cerevisiae deletion strains, locus YNL209W, strain ssb2, stronger effect = lower value 1.01 | S. cerevisiae deletion strains, locus YNL233W, strain BNI4, stronger effect = lower value 0.979 | S. cerevisiae deletion strains, locus YNL248C, strain rpa49, stronger effect = lower value 0.978 | S. cerevisiae deletion strains, locus YNL250W, strain rad50, stronger effect = lower value 0.981 | S. cerevisiae deletion strains, locus YNL271C, strain bni1, stronger effect = lower value 0.988 | S. cerevisiae deletion strains, locus YNL298W, strain CLA4, stronger effect = lower value 0.96 | S. cerevisiae deletion strains, locus YNL307C, strain MCK1, stronger effect = lower value 0.989 | S. cerevisiae deletion strains, locus YNL322C, strain KRE1 (second series), stronger effect = lower value 0.975 | S. cerevisiae deletion strains, locus YNL322C, strain KRE1, stronger effect = lower value 0.98 | S. cerevisiae deletion strains, locus YNR049C, strain mso1, stronger effect = lower value 1.01 | S. cerevisiae deletion strains, locus YNR052C, strain pop2, stronger effect = lower value 0.982 | S. cerevisiae deletion strains, locus YOL006C, strain TOP1, stronger effect = lower value 0.942 | S. cerevisiae deletion strains, locus YOL012C, strain htz1 2.19 | S. cerevisiae deletion strains, locus YOL147C, strain pex11, stronger effect = lower value 0.992 | S. cerevisiae deletion strains, locus YOR001W, strain rrp6, stronger effect = lower value 1.01 | S. cerevisiae deletion strains, locus YOR061W, strain CKA2, stronger effect = lower value 0.962 | S. cerevisiae deletion strains, locus YOR069W, strain VPS5, stronger effect = lower value 0.987 | S. cerevisiae deletion strains, locus YOR070C, strain gyp1, stronger effect = lower value 0.986 | S. cerevisiae deletion strains, locus YOR080W, strain dia2, stronger effect = lower value 0.999 | S. cerevisiae deletion strains, locus YOR083W, strain WHI5, stronger effect = lower value 0.974 | S. cerevisiae deletion strains, locus YOR106W, strain vam3, stronger effect = lower value 0.997 | S. cerevisiae deletion strains, locus YOR136W, strain idh2, stronger effect = lower value 0.988 | S. cerevisiae deletion strains, locus YOR144C, strain elg1, stronger effect = lower value 0.986 | S. cerevisiae deletion strains, locus YOR184W, strain ser1, stronger effect = lower value 0.99 | S. cerevisiae deletion strains, locus YOR231W, strain MKK1, stronger effect = lower value 0.998 | S. cerevisiae deletion strains, locus YOR265W, strain rbl2, stronger effect = lower value 1.01 | S. cerevisiae deletion strains, locus YOR270C, strain vph1, stronger effect = lower value 0.996 | S. cerevisiae deletion strains, locus YOR290C, strain snf2, stronger effect = lower value 0.987 | S. cerevisiae deletion strains, locus YOR316C, strain cot1, stronger effect = lower value 0.965 | S. cerevisiae deletion strains, locus YPL051W, strain arl3, stronger effect = lower value 0.985 | S. cerevisiae deletion strains, locus YPL055C, strain LGE1, stronger effect = lower value 0.9 | S. cerevisiae deletion strains, locus YPL078C, strain atp4, stronger effect = lower value 0.983 | S. cerevisiae deletion strains, locus YPL106C, strain sse1, stronger effect = lower value 0.961 | S. cerevisiae deletion strains, locus YPL240C, strain hsp82, stronger effect = lower value 0.985 | S. cerevisiae deletion strains, locus YPL241C, strain CIN2, stronger effect = lower value 0.985 | S. cerevisiae deletion strains, locus YPL256C, strain CLN2, stronger effect = lower value 1.02 | S. cerevisiae deletion strains, locus YPR119W, strain clb2, stronger effect = lower value 0.984 | S. cerevisiae deletion strains, locus YPR141C, strain kar3, stronger effect = lower value 0.945 | S. cerevisiae deletion strains, locus YPR163C, strain tif3, stronger effect = lower value 0.983 | S. cerevisiae deletion strains, locus YPR167C, strain met16, stronger effect = lower value 0.979 | S. cerevisiae deletion strains, strain wtn01, stronger effect = lower value 0.992 | S. cerevisiae strains, strain wild type, stronger effect = lower value 0.992
